Measured values published in PubChem BioAssay (NCI).
Compounds without any hit were thinned out: in the full panel of roughly 79,000, 15% have a hit. The source made the active and inactive calls. Rule as the data show it: active = growth inhibition above about 70%; inactive = the rest.

Legend:
[1] = NCI Yeast Anticancer Drug Screen. Data for the rad50 strain (AID 155);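 also: 0% = growth of vehicle-only cultures of the same strain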; details: S. cerevisiae rad50 strain growth inhibition, stronger effect = higher value
Method in brief: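 Compounds were tested on a yeast strain with an engineered DNA damage repair alteration; the reported value is growth inhibition normalised to vehicle treatment.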

[2] = NCI Yeast Anticancer Drug Screen. Data for the mec2-1 strain (AID 157); details: S. cerevisiae mec2-1 strain, stronger effect = higher value
Method in brief: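 mec2-1 yeast strain, carrying an alteration in DNA damage repair or cell cycle control, was exposed to compounds; growth inhibition was measured relative to vehicle-treated controls.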

[3] = NCI Yeast Anticancer Drug Screen. Data for the sgs1 mgt1 strain (AID 161);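 also: 0% = growth of cultures given vehicle only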; details: S. cerevisiae sgs1 mgt1 strain, stronger effect = higher value
Method in brief: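 Compounds are added to genetically altered yeast, and growth is compared with cultures given vehicle alone to give percent inhibition.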

[4] = NCI Yeast Anticancer Drug Screen. Data for the cln2 rad14 strain (AID 165);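 also: 0% = growth equal to vehicle treated cultures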; details: S. cerevisiae cln2 rad14 strain, stronger effect = higher value
Method in brief: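 Yeast carrying cln2 and rad14 alterations (cell cycle control and DNA damage repair) were exposed to compounds. Growth inhibition was measured against vehicle-treated controls.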

[5] = NCI Yeast Anticancer Drug Screen. Data for the bub3 strain (AID 167); details: S. cerevisiae bub3 mutant strain, stronger effect = higher value
Method in brief: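 Growth of a checkpoint-deficient yeast mutant is measured after compound exposure. Values represent inhibition relative to vehicle.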

[6] = NCI Yeast Anticancer Drug Screen. Data for the mlh1 rad18 strain (AID 175); details: S. cerevisiae mlh1 rad18 strain growth inhibition, stronger effect = higher value
Method in brief: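 Growth inhibition of the yeast strain was measured after compound exposure and expressed relative to vehicle-treated controls. The strain carries defined defects in DNA damage repair.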

[7] = at 5.0 µM (retest, dose inferred, filed as 0.5)
[8] = at 50.0 µM (retest, dose inferred, filed as 5.0)

Measured: growth inhibition

NC(=O)C(=O)N/N=C/c1ccc([N+](=O)[O-])o1
inactive: [1]; [7] 14% | [1]; [8] 49% | [1]; at 50.0 µM 32.4% | [2]; [7] 6% | [2]; [8] 31% | [2]; at 50.0 µM 25.4% | [3]; [7] 2% | [3]; [8] 42% | [4]; [7] -1% | [4]; [8] 18% | [4]; at 50.0 µM 2.8% | [5]; [7] 37% | [5]; [8] 35% | [5]; at 50.0 µM 14.3% | [6]; [7] 16% | [6]; [8] 65% | [6]; at 50.0 µM 56.1%
active: [3]; at 50.0 µM 71.7%

C[n+]1c(/C=C/c2ccc(N3CCCC3)cc2)sc2ccccc21
inactive: [2]; [7] 37% | [4]; [7] 60% | [5]; [7] 46%
active: [1]; [7] 76% | [1]; [8] 98% | [1]; at 50.0 µM 98.6% | [2]; [8] 99% | [2]; at 50.0 µM 99.2% | [3]; [7] 95% | [3]; [8] 99% | [3]; at 50.0 µM 98.5% | [4]; [8] 98% | [4]; at 50.0 µM 98.8% | [5]; [8] 98% | [5]; at 50.0 µM 98.2% | [6]; [7] 85% | [6]; [8] 98% | [6]; at 50.0 µM 98.8%

Cc1ccc(N=Nc2ccc(N)c3ccccc23)c(S(N)(=O)=O)c1
active: [4]; at 50.0 µM 70.8%
inactive: [1]; [7] -4% | [1]; [8] 38% | [1]; at 50.0 µM 27.1% | [2]; [7] 0% | [2]; [8] 24% | [2]; at 50.0 µM 1.95% | [3]; [7] -1% | [3]; [8] 51% | [3]; at 50.0 µM 44.9% | [4]; [7] -2% | [4]; [8] 29% | [5]; [7] -6% | [5]; [8] 61% | [5]; at 50.0 µM 22.2% | [6]; [7] 0% | [6]; [8] 61% | [6]; at 50.0 µM 13.1%

COc1cccc2c1C(=O)c1c(O)c(CCl)cc(O)c1C2=O
active: [1]; [8] 97% | [1]; at 50.0 µM 94% | [2]; [8] 91% | [2]; at 50.0 µM 76.5% | [3]; [8] 96% | [3]; at 50.0 µM 95.2% | [4]; [8] 96% | [4]; at 50.0 µM 91.5% | [6]; [8] 97% | [6]; at 50.0 µM 94.6%
inactive: [1]; [7] 44% | [2]; [7] 23% | [3]; [7] 47% | [4]; [7] 17% | [5]; [7] 3% | [5]; [8] 49% | [5]; at 50.0 µM 21.8% | [6]; [7] 35%

CC1(C)COC(c2cccc(C(O)c3ccc(Cl)cc3)c2)=N1 (stereo not given)
inactive: [1]; [7] 40% | [1]; at 50.0 µM 47% | [2]; [7] -19% | [2]; at 50.0 µM 68% | [3]; [7] -23% | [4]; [7] -2% | [4]; at 50.0 µM 40.5% | [5]; [7] -21% | [5]; at 50.0 µM 52.5% | [6]; [7] 26% | [6]; at 50.0 µM 54.1%
active: [1]; [8] 99% | [2]; [8] 99% | [3]; [8] 99% | [3]; at 50.0 µM 72.5% | [4]; [8] 99% | [5]; [8] 99% | [6]; [8] 99%
